Compounds with a hit are over-represented: about 4% of the library has one in this group of screens.
KKLEB cytotox: CF airway cell cytotoxicity counter-screen. KKLEB CF airway cells viability, ATPlite luminescence, overnight; active compounds read low; cells stimulated with P. aeruginosa culture filtrate. activity change (cytotoxicity), % at 5 µM. 360,000 compounds, 0.36% hits. AID 602141;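 active means corrected activity change at or below -50% at 5 µM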
HIF-2a inh: blocks HIF-2a reporter activity. 360,000 compounds, 0.72% hits. AID 624352. inhibition, % at 18.8 µM. 786-0 RCC cells HIF-2a reporter, luciferase luminescence, overnight;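 active means inhibition of the luminescence signal of 40% or more relative to plate controls, in a single-dose primary screen at 18.75 µM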
TROY signal inh: blocks TROY-dependent signaling in reporter cells. Q293 LMP1-TROYcd NF-kB luciferase reporter, 4 h. inhibition, % at 10 µM. 360,000 compounds, 0.98% hits. AID 1347056;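 active means compounds whose plate-normalised and pattern-corrected inhibition of the luciferase reporter signal at the single screening dose is 50% or more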
Peg3 promoter: Peg3 promoter activity inhibition | inhibition, % at 20 µM | HeLa PEG-Prom luciferase reporter, luminescence, overnight | 360,000 compounds, 1.7% hits;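 active means inhibition of at least 50% at 20 µM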
TWEAK Fn14 block: inhibitors of TWEAK-Fn14 interaction signaling; inhibition, % at 10 µM; 360,000 compounds, 2% hits; TWEAK-stimulated Fn14 reporter cells, luciferase luminescence, 8 h; AID 1159606; in the data active means inhibition above about 50%
CF NFkB block: cystic fibrosis NF-kB activation inhibition; AID 588850; inhibition, % at 5 µM; 360,000 compounds, 0.86% hits; KKLEB NF-kB-GFP reporter, PAF-induced, GFP fluorescence overnight;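 active means at least 50% inhibition at 5 µM, scaled per plate between neutral and stimulator controls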;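 further: PAF is a Pseudomonas aeruginosa culture filtrate used as stimulus; plate controls were PAF-stimulated DMSO wells for no effect and unstimulated DMSO wells for full effect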
Starred values were filed as active, the others as inactive; . = no result given.

SMILES	KKLEB cytotox	HIF-2a inh	TROY signal inh	Peg3 promoter	TWEAK Fn14 block	CF NFkB block
O=C(/C=C/Nc1ccc(Br)cc1F)c1ccccc1	-78*	36	76*	22	86*	2
COc1ccccc1/C=C1\SC(=S)N(CCC(=O)NNC(=O)c2ccccc2O)C1=O	-27	26	3	31	21	2
CN(C)c1cc(NC(=O)CNC(C)(C)C)c2ccccc2n1	9	20	-2	15	51*	-25
Cc1ccc(C(=O)Nc2sc3c(c2C(=O)O)CCCCC3)o1	8	-125	-31	-160	65*	-6
O=C(/C=C\Nc1ccccn1)c1ccccc1	-4	-12	1	-5	76*	1
CC1(C)Cc2c(cnn2-c2ccc(F)cc2)C(NC(=O)CCN2CCCCO2)C1 (configuration not stated)	0	-29	-9	-16	16	22
CCN1C(=O)/C(=C/N(C(C)=O)c2ccccc2)N(c2ccccc2)C1=S	-6	86*	16	24	11	20
CC(C)CN(C(=O)COC(=O)c1ccc(Br)cc1)c1c(N)n(Cc2ccccc2)c(=O)[nH]c1=O	21	14	-2	63*	4	-14
COc1ccc(C(Nc2cc(C)ccn2)c2ccc3ccc(C)nc3c2O)cc1 (configuration not stated)	-29	13	0	9	-4	39
CCOc1cc(CNc2ccc(N3CCCC3)cc2)cc(Cl)c1OC	-2	-29	32	29	59*	-8
O=C(Cc1nnc(NC(=O)c2ccccc2)s1)N/N=C/c1ccc(O)cc1	-4	0	-4	0	58*	-14
Cc1cccc(C)c1OCc1cn(CC(=O)c2ccc(O)cc2)nn1	-8	-5	-1	-7	12	16
CCN1CCc2nc(NC(=O)c3ccccc3)sc2C1	-13	-9	50	36	85*	-7
CCOc1ccc(S(=O)(=O)N2CCCC(C(=O)NCc3cccnc3)C2)cc1Cl (configuration not stated)	7	0	10	14	17	-12
COc1ccc(CN2CCN(C(c3ccc(F)cc3)c3ccc(F)cc3)CC2)c(OC)c1OC	0	-18	29	77*	24	22
COC(=O)c1cc(S(=O)(=O)N2CCOCC2)c(Cl)cc1N1CCOCC1	8	15	-1	-7	-6	-12
CC(C)n1c(O)c(/C=C2\C=NN=C2c2ccccc2)sc1=S	8	6	19	11	22	58*
Cc1ccc(NC(=O)c2nc[nH]c2C(=O)NCCCCCCNC(=O)c2[nH]cnc2C(=O)Nc2ccc(C)cc2)cc1	4	1	-11	46	13	4
Cc1ccc(O)c(Nc2ncnc3ccc([N+](=O)[O-])cc23)c1	0	14	42	-4	47	44
COc1ccc(CCn2c(=S)[nH]c3cc(C(=O)NCc4ccco4)ccc3c2=O)cc1OC	-10	17	16	51*	52*	12
O=C(O)CCn1c(=O)[nH]c(=O)n(CCC(=O)O)c1=O	0	12	1	89*	18	3
CC1(C)OC2CC3C4CC=C5CC(O)CCC5(C)C4CCC3(C)C2(C(=O)CO)O1 (configuration not stated)	8	-8	-6	-35	-17	6
Cc1cc(C)c(NC(=O)CNC(=O)CN2C(=O)NC3(CCCc4ccccc43)C2=O)c(C)c1 (configuration not stated)	8	14	-8	12	-14	-18
CC(=O)CSc1nc(N(C)C)nc(N(C)C)n1	-5	14	7	10	11	11
O=C(Nc1nc2c(s1)CCCC2)c1ccc(N2C(=O)CCC2=O)cc1	-8	-172	-31	-68	-12	12
SMILES	KKLEB cytotox	HIF-2a inh	TROY signal inh	Peg3 promoter	TWEAK Fn14 block	CF NFkB block
Cc1ccc(C)c(OCCn2cc(C(=O)O)c3ccccc32)c1	-3	16	7	16	16	-2
CCOC(=O)c1cnc(-n2nc(C)cc2C)nc1NC	2	-55	-19	-65	-3	3
COc1ccc(S(=O)(=O)N(C)C[C@H]2Oc3ccc(NC(=O)Nc4ccc(C(F)(F)F)cc4)cc3C(=O)N([C@H](C)CO)C[C@@H]2C)cc1	-15	-27	30	41	58*	23
COC(=O)C1CCN(C(=O)COC(=O)c2ccc(OC)c(S(=O)(=O)N3CCCc4ccccc43)c2)CC1	8	2	34	-25	51*	-3
c1ccc(-c2cc3nc(NCC4CC4)nc(NCC4CCCCC4)c3s2)cc1	-84*	16	15	93*	56*	82*
CN1CCN(CCOC2Cc3ccccc3Sc3ccc(Cl)cc32)CC1 (configuration not stated)	-10	11	-1	36	6	17
CCc1c(C)sc(NC(=O)c2cc(-c3ccc(OC)c(OC)c3)on2)c1C#N	4	11	-9	6	2	0
COc1ccc(NC(=O)CCCC(=O)OCC(F)(F)C(F)F)cc1	-7	-7	-7	12	7	-14
COc1cc2c(cc1NC(=O)CN1C(=O)NC3(CCc4ccccc43)C1=O)oc1ccccc12 (configuration not stated)	-8	-41	5	57*	62*	2
COc1ccc(S(=O)(=O)N2CCCCCC2)cc1C(=O)OCc1cccc(OC)c1OC	-7	1	21	51*	23	22
O=C(COc1cccc(NC(=O)c2cccc([N+](=O)[O-])c2)c1)c1ccc(Br)cc1	2	1	39	50*	71*	4
Cc1cccc2cc(C#N)c(N3CCOCC3)nc12	4	6	-18	-3	54*	-2
CC12CCC(=O)C=C1CCC1C2C(O)CC2(C)C1CCC21OCC1=O (configuration not stated)	12	9	-2	-7	20	26
CCOCCNC(=O)c1ccccc1C(=O)NCCOCC	5	10	-10	0	18	4
Cc1cccc(C(=O)N[C@H](C(=O)Nc2cccc(S(=O)(=O)N3CCCC3)c2)C(C)C)c1	-5	23	-14	32	10	7
COc1ccc(COc2ccsc2C(=O)Nc2ccc(Cl)c(Cl)c2)cc1	-66*	-47	-9	32	-11	44
CC(=C\c1ccccc1)/C=C1/SC(=S)N(CCC(=O)O)C1=O	4	81*	9	-34	55*	6
Clc1ccc(CSc2nnc(-c3ccc4c(c3)OCO4)o2)cc1	8	-170	-35	-65	-23	-11
